Assay results from PubChem BioAssay.

Legend:
[1] = molecular target: Tumor necrosis factor receptor superfamily member 10B (Homo sapiens) (UniProt O14763); test: caspase-8 TRAIL sensitization, hit retest, confirmation, cell-based, NB7+caspase-8, with/without TRAIL, luminescence panel (AID 651596); conditions: NB7 neuroblastoma + caspase-8, TRAIL sensitization, luminescence viability, with TRAIL, mean of runs, at 10 µM, stronger effect = higher value
[2] = as above; conditions: NB7 neuroblastoma + caspase-8, without TRAIL, luminescence viability, without TRAIL, mean of runs, at 10 µM

Chain of Tumor necrosis factor receptor superfamily member 10B (Homo sapiens) (O14763 whole entry, looked up): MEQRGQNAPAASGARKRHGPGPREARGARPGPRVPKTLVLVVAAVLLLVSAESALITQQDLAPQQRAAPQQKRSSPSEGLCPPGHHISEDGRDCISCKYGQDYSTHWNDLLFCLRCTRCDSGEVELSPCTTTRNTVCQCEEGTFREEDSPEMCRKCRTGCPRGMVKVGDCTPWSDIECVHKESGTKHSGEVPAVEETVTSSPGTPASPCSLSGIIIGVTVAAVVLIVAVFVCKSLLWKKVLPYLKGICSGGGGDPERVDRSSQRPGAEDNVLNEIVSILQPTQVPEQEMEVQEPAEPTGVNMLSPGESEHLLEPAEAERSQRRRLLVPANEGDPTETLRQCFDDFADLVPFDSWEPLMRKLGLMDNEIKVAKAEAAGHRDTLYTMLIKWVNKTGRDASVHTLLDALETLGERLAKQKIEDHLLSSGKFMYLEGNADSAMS

SMILES	activity [1]	activity [2]
CCCCN(CC)S(=O)(=O)c1ccc(C(=O)N=c2sc3cc(NC(C)=O)ccc3n2C)cc1	20.9%	53.8%
CC1CCc2nc(NC(=O)c3ccco3)sc2C1 (stereo not drawn)	90.5%	89%
COc1cccc2sc(N(CCCN(C)C)C(=O)c3ccc(S(=O)(=O)N4CCc5ccccc5C4)cc3)nc12	56.8%	79%
CCOc1ccccc1NC(=O)c1nc(S(=O)(=O)Cc2cccc(C)c2)ncc1Cl	84.6%	97.2%
COc1ccc(-c2cc3nc(C)cc(N)n3n2)cc1	90.2%	86.5%
Cc1nc2c(-c3ccc(F)cc3)cnn2c(N)c1-c1ccc(F)cc1	66.2%	57%
O=C(OCn1ncc(Cl)c(Cl)c1=O)c1cccc(C(F)(F)F)c1	99.2%	99.3%
CC(=O)c1sc(NC(=O)c2ccc(C(C)(C)C)cc2)nc1C	30.1%	35.9%
COc1ccccc1-c1nnc(-c2ccc(C)cc2)o1	46.6%	43.5%
S=c1[nH]ncn1/N=C/c1ccc(N2CCOCC2)cc1	62%	59.8%
CC(C)Cc1ccc(C(C)CC2=CCC(CN(C)C)C2=O)cc1 (stereo not drawn)	86.2%	91.8%
Cc1cc2[nH]c3c4ccccc4nc(C)c3c2cc1C	99.5%	99.8%
O=C(Nc1ccc(F)cc1)c1nc(S(=O)(=O)Cc2ccccc2)ncc1Cl	57%	94.9%
Cc1cc(NC(=O)CSc2nnc(-c3ccc4c(c3)OCCO4)o2)no1	52.1%	58.8%
Cc1ccnc(NC(=S)NC(=O)c2cccs2)c1	90%	87.7%
Cc1cccc(NC(=O)c2nc[nH]c2C(=O)N[C@@H](CCCCNC(=O)OC(C)(C)C)C(=O)OC(C)(C)C)c1	80.3%	77%
COc1ccc(S(=O)(=O)N2CCC(C(=O)NCCC3=CCCCC3)CC2)cc1C	13.8%	22.2%
Cc1occc1C(=O)O/N=C(\N)c1ccccc1	89.7%	92.8%
O=C(CCl)N(c1ccccc1)c1ccccc1	99.2%	99%
Cc1cccc(NC(=O)c2cc3ccccc3c(=O)o2)n1	60.3%	68.3%
CCc1ccc(C(=O)Nc2nnn(CC)n2)cc1	73.6%	75.5%
c1ccc(CNc2nc(NCC3CC3)nc3cc(-c4ccccc4)sc23)cc1	15.9%	16.7%

SMILES	activity [1]	activity [2]
CC1CCC(C(C)C)C(OC(=O)Cn2c(-c3ccc(Cl)cc3)[n+](C)c3ccccc32)C1 (stereo not drawn)	76.7%	62%
Cc1cc(Br)ccc1OCCCCNCCO	28.1%	41.9%
Cc1cccc(NC(=O)c2onc3c2CCCC3)n1	85.6%	89.4%
Cc1ccc(C(=O)Nc2nc3c(s2)CCCC3)o1	70.4%	69.2%
COc1ccc2nc(Cl)c(/C=N/Nc3ccccn3)cc2c1	64.5%	59.5%
CC(C)(C)Nc1ncnc2c1cnn2-c1ccccc1	73.8%	69.5%
O=C(Nc1nc2ccccc2[nH]1)c1ccccc1	88%	84.5%
Cn1c(NC(=O)c2ccc(F)cc2)nc2ccccc21	45.1%	57.1%
CC1=C(C(=O)N(C)C)CC(CC(=O)NCCN2CCOCC2)C(=O)N1CCCN1CCCC1=O (stereo not drawn)	-0.625%	-4.97%
c1ccc2oc(-c3csc(N4CCOCC4)n3)cc2c1	67.7%	51.3%
O=C(Nc1ccc(N2CCN(C(=O)c3ccccc3)CC2)cc1)c1ccc([N+](=O)[O-])o1	89%	99.3%
O=C(Nc1ccc(NC(=O)c2ccccc2F)cn1)c1ccco1	66.8%	58.3%
O=C(N/N=C\c1ccc(CNS(=O)(=O)c2ccc(Cl)cc2)o1)C(=O)Nc1ccc(Oc2ccccc2)cc1	79.5%	91.1%
O=C(Nc1cccc(-c2ccc(N3CCCCC3)nn2)c1)C(F)(F)F	95.2%	95.2%
O=C(CNC(=O)c1ccccc1F)N/N=C/c1cc(Br)ccc1OC(=O)/C=C/c1ccco1	3.4%	20.8%
Cc1ccc(-c2nc3cc(N)ccc3o2)cc1	69.2%	60%
COc1cc2nc(N3CCNCC3)nc(N)c2cc1OC	27.5%	0.125%
O=C(Cn1ncc(Cl)c(Cl)c1=O)NC1CCCCC1	98%	98.5%
Cc1ccc(C(=O)Nc2ccc3c(c2)OCO3)cc1	75.8%	63%
CCOC(=O)C1=CCN(S(=O)(=O)c2ccccc2Cl)C1c1cccc(F)c1 (stereo not drawn)	-2.9%	11.8%
Cc1ccc(C(=O)COC(=O)c2ccc3c(c2)C(=O)N(c2cccc4ncccc24)C3=O)cc1	54.7%	43.5%
Cc1cc(C(=O)CSc2nnc(N)s2)c(C)n1Cc1cccs1	72.5%	77.5%
